The values below come from PubChem BioAssay AID720690 (Broad Institute, 2013).

Entries with a potency or affinity are not part of this list. A number with no mark means an inactive call.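 Rule for the calls: active = every repeat run showing a signal drop whose fitted half-maximal concentration is at most twice the top tested concentration; inconclusive = repeat runs disagree, or flat partial drop, or poor fit; inactive = the rest.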

A short description of this test: general mammalian cell viability loss – activator set, cherry-pick, cytotoxicity control for miR-122 modulator project, dose response (AID 720690).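 Note: 0% = neutral control wells and -100% = MG132 cytotoxic control wells.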 Particulars: HEK293T viability, CellTiter-Glo luminescence, 48 h; series mostly up to 26 µM; activity change, negative = cytotoxicity: at the top concentration.
For `CCc1nc2sc(C)c(C)c2c(=O)n1CCO`, the “activity change, negative = cytotoxicity” value was 3.22%. Then `C[C@@H]1CN([C@H](C)CO)S(=O)(=O)c2ccc(C3=CCCCC3)cc2O[C@@H]1CN(C)C(=O)Cc1ccncc1`, with -27.7%. Then `CC(C)Oc1ccc(C(CCN)C2CCCCC2)cc1` (configuration not stated), with -85.3%; and `CCC(=O)N1[C@H](CO)[C@H](c2ccccc2)[C@H]1CN(C(C)C)S(C)(=O)=O`, with 0.199%; and `C/C(=N\Nc1cc(N2CCCCC2)nc(C)n1)c1ccc(Br)cc1`, with -41.1%. Next, `CCC(=O)N1[C@H](CN(C(C)C)S(C)(=O)=O)[C@@H](c2ccccc2)[C@@H]1CO`: -1.45% [at 23.5 µM]; `CNC(=O)C[C@@H]1CC[C@@H]2[C@H](COc3ccc(NC(=O)Nc4ccc(Cl)cc4)cc3C(=O)N2C)O1`: 2.54%. Take `CN1C(=O)c2cc(NC(=O)c3ccc4c(c3)OCO4)ccc2OC[C@H]2O[C@@H](CC(=O)O)CC[C@@H]21`: the “activity change, negative = cytotoxicity” value is -17.1%.

Take `COc1cccc(NC(=O)C[C@@H]2CC[C@@H]3[C@@H](COc4ccc(NS(=O)(=O)c5cccc(F)c5)cc4C(=O)N3C)O2)c1`: the “activity change, negative = cytotoxicity” value was -6.79% [at 23.5 µM]. Next, `CC(C)C(=O)Nc1ccc2c(c1)C(=O)N(C)[C@@H]1CC[C@@H](CC(=O)NCC3CC3)O[C@H]1CO2`: -13.5%. Then `C/C=C/c1ccc([C@H]2[C@@H](CO)N(C(=O)C3CC3)[C@H]2CN(C)C(=O)CC2CC2)cc1`, with -21.8%; and `Cc1cc(C)cc(Oc2ccc(NC(=O)C3CC=CCC3C(=O)O)cc2)c1` (configuration not stated), with -6.22%; and `COc1ccc(-c2c(C)nn3c(N)c(-c4ccccc4)cnc23)cc1OC`, with 21.1%. Then `COc1cccc(-c2nc(NCCN3CCOCC3)c3ccccc3n2)c1O`, with -17.9%.

In the case of `CNC(=O)C[C@@H]1CC[C@@H]2[C@@H](COc3ccc(NC(=O)c4ccccc4F)cc3C(=O)N2C)O1`, the “activity change, negative = cytotoxicity” value is -0.472% [at 23.5 µM]. Next, `CN1C(=O)c2cc(NC(=O)c3cccc(F)c3)ccc2OC[C@@H]2O[C@@H](CC(=O)Nc3ccccc3)CC[C@@H]21`: -29.8% [at 23.5 µM]; `COCC(=O)Nc1ccc2c(c1)C(=O)N(C)[C@@H]1CC[C@@H](CC(=O)NCc3ccc(OC)cc3)O[C@H]1CO2`: 1.5%. Next, `CN1C(=O)c2cc(NC(=O)c3cccc(F)c3)ccc2OC[C@@H]2O[C@@H](CC(=O)NC3CCC3)CC[C@H]21`: -9.53%. Then `CCCC(=O)Nc1ccc2c(c1)C(=O)N(C)[C@@H]1CC[C@H](CC(=O)NCc3cccc(F)c3)O[C@H]1CO2`, with -22.4%; and `C/C=C/c1ccc([C@@H]2[C@@H](CO)N(C(C)=O)[C@@H]2CN(C)C(=O)c2ccccn2)cc1`, with -11.1%; and `c1ccc(CCCNCCCn2cnc3c(OCc4ccccc4)ncnc32)cc1`, with -37.7%. As for `CNC(=O)C[C@@H]1CC[C@@H]2[C@@H](COc3ccc(NC(=O)Cc4cccs4)cc3C(=O)N2C)O1`, the “activity change, negative = cytotoxicity” value is 11.6%. With `Cc1noc(C)c1NC(=O)N(C)C[C@@H]1Oc2cc(C#CCC3CCCC3)ccc2S(=O)(=O)N([C@@H](C)CO)C[C@@H]1C`, the “activity change, negative = cytotoxicity” value was -48.3%. For `CC(C)C#Cc1ccc2c(c1)O[C@H](CN(C)C(=O)Nc1ccccc1)[C@H](C)CN([C@@H](C)CO)S2(=O)=O`, the “activity change, negative = cytotoxicity” value is -13%.

For `CC(=O)N1[C@H](CO)[C@@H](c2ccccc2)[C@H]1CN(C(=O)NC(C)C)C1CCCC1`, the “activity change, negative = cytotoxicity” value was -6.13%.

`O=C(COC(=O)Cc1ccc(S(=O)(=O)N2CCOCC2)s1)Nc1ccc2c(c1)OCO2`: the “activity change, negative = cytotoxicity” value was -7.67%. Then `CO[C@H]1CN(C)C(=O)c2cc(NC(C)=O)ccc2OC[C@@H](C)N(C(=O)c2ccccn2)C[C@H]1C`, with -7.67%; and `O=C(Nc1ccc(Cl)c(C(F)(F)F)c1)c1ccco1`, with -1.21%. As to `CC(=O)Nc1ccc2c(c1)C(=O)N(C)[C@H]1CC[C@@H](CC(=O)NCc3ccc4c(c3)OCO4)O[C@@H]1CO2`, the “activity change, negative = cytotoxicity” value was -3.39% [at 23.5 µM]. Then `CCCNC(=O)C[C@@H]1CC[C@@H]2[C@H](COc3ccc(NS(=O)(=O)c4ccccc4C)cc3C(=O)N2C)O1`, with -12.3%. Then `COCC(=O)N(C)C[C@H]1Oc2cc(-c3ccccc3F)ccc2S(=O)(=O)N([C@@H](C)CO)C[C@H]1C`, with -7.98%; and `CCOc1cc(C(=O)NC(C)COC)cc(OCC)c1OCC` (configuration not stated), with 0.828%.

As for `CNc1nc(NCC2CCCCC2)c2sccc2n1`, the “activity change, negative = cytotoxicity” value is -0.267%. As to `CSc1cccc(NS(=O)(=O)c2ccccc2)c1`, the “activity change, negative = cytotoxicity” value is -0.1%. Next, `CN1C(=O)c2cc(NC(=O)c3cccc(F)c3)ccc2OC[C@@H]2O[C@H](CC(=O)O)CC[C@H]21`: 9.87%. Then `Nc1nc(Cl)nc2c1ncn2[C@H]1C[C@H](O)[C@@H](CO)O1`, with -34.9%; and `CN1C(=O)c2cc(NC(=O)Cc3ccccc3)ccc2OC[C@H]2O[C@@H](CC(=O)NCc3ccc(Cl)cc3)CC[C@@H]21`, with -7.94%.
